# This is a sample that favours compounds with a hit; in the whole collection about 5.8% have one here.
# SW480 rereplic: induces DNA re-replication in SW480 colon adenocarcinoma cells. SW480 DNA re-replication, Hoechst DNA content imaging, 48 h. Potency, µM (highest dose often 46.1 µM), without a hit: at the highest dose re-replication activation, actives largely listed as activators. 1.8% of 340,000 active. AID 624297; further: % of control where 0% means no effect; nearly all actives have a fitted effect of over 55% in size
#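 Per well, 250 cells were exposed to pinned compound for 48 hr. Nuclear DNA was visualised with Hoechst (40 min, 37 C) and total object intensity recorded by fluorescence scanning.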
# KB-V1 cytotox: KB-V1 MDR subline cytotoxicity | KB-V1 MDR cells viability, CellTiter-Glo, 72 h | Potency, µM (top dose mostly 46.1 µM), hits mostly cytotoxic | 3.4% of 400,000 active | AID 1347076; further: on the % scale 0 is the no-effect control and ±100 the full control effect; nearly all actives have a fitted effect of over 60% in size
#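 Cytotoxicity toward P-gp-expressing KB-V1 cells was determined as loss of CellTiter-Glo luminescence after 72 h at 37 degrees C. Compounds were tested in quantitative HTS format across a concentration range, with curves fitted to normalized data.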
# 12-LOX inh: blocks human arachidonate 12S-lipoxygenase; purified 12hLO, xylenol orange hydroperoxide absorbance; Potency, µM (series often up to 108 µM), for the others: top-dose activity change, negative = inhibition, actives largely listed as inhibitors; 1.1% of 580,000 active; further: on the % scale 0 is the no-effect control and ±100 the full control effect
# Target sequence (P18054 whole entry, looked up): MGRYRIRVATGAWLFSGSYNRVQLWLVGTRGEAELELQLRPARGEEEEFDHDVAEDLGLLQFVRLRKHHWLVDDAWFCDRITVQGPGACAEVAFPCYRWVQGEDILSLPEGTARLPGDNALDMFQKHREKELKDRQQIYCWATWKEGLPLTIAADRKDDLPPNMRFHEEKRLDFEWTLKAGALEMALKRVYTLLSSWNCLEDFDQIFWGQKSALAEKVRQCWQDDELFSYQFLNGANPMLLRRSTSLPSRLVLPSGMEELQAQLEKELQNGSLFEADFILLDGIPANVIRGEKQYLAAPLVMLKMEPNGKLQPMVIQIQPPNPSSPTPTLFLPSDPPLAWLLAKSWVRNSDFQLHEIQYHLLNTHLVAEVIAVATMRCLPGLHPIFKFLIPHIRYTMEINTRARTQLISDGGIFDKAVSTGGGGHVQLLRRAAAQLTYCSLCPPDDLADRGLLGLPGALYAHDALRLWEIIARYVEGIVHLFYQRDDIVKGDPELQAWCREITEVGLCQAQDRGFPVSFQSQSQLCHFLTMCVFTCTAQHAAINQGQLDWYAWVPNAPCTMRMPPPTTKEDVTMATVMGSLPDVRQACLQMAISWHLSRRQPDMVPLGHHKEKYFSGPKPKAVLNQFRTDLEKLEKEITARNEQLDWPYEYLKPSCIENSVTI
#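 Hydroperoxide product was detected by ferrous iron/xylenol orange as the 573 to 405 nm absorbance ratio. Arachidonic acid at 40 uM (final) was turned over for 30 min at room temperature by 150 nM human 12hLO, pH 7.0 Hepes buffer, after 15 min compound preincubation.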
# PINK1 expr mod: PINK1 expression modulation. PINK1 immunofluorescence, high-content cytometry, 24 h. Potency, µM (highest dose often 76.6 µM), inactives show top-dose activation (PINK1 increase), hits mostly activators. 0.2% of 410,000 active; active means well fitted activation curve with a large enough effect; inconclusive means small, poorly fitted or top-dose-only effect; cell line not stated here; further: % of control where 0% means no effect; nearly all actives have a fitted effect of over 65% in size
#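 Stable cell line treated 24 h with compounds at 5 concentrations (CCCP controls), then fixed and immunostained for PINK1 plus nuclear and cell stains; PINK1 immunofluorescence quantified by laser-scanning microplate cytometry.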
# MCF10A rereplic: inducers of DNA re-replication in MCF 10A breast cells; MCF 10A DNA re-replication, Hoechst nuclear intensity, 48 h; AID 624296; Potency, µM (series often up to 46.1 µM), inactives show at the highest dose activity, positive = re-replication, usual class: activators; 2.9% of 350,000 active; further: % of control where 0% means no effect; nearly all actives have a fitted effect of over 50% in size
# KB-3-1 tox: KB-3-1 parental cell cytotoxicity; KB-3-1 viability, CellTiter-Glo ATP luminescence, 72 h; Potency, µM (top dose mostly 46.1 µM), hits mostly cytotoxic; 1.4% of 400,000 active; further: on the % scale 0 is the no-effect control and ±100 the full control effect; nearly all actives have a fitted effect of over 60% in size
#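 Here the drug-naive KB-3-1 line serves as comparator for MDR sub-line selectivity; cells received compound titrations, 72 h at 37 °C, then CellTiter-Glo readout.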
# * hit, by the source's call; i = inactive; ? = inconclusive; nt = not tested or not shown; [ ] = another dose, or the depositor's remark. Unless noted, the call rests on the fitted dose curve; in most records, active means well fitted curve in the direction sought with a large enough effect; inconclusive means small, poorly fitted or top-dose-only effect, or another doubt; inactive means no such curve, though single readings can be large; an effect the other way counts as inactive or inconclusive. Potency means the concentration at half of the fitted maximal effect.
SMILES,SW480 rereplic,KB-V1 cytotox,12-LOX inh,PINK1 expr mod,MCF10A rereplic,KB-3-1 tox
CCn1nc(C(=O)N2CC(C(=O)N3CCOCC3)Oc3ccccc32)c2ccccc2c1=O (configuration not stated),nt,nt,-30%,nt,nt,nt
COc1ccc(NC(=O)c2cccc(S(=O)(=O)N3CCc4ccccc43)c2)cn1,-2%,13µM*,-12%,4%,14%,i
CCSc1ccc([C@@H]2[C@@H]3C(=O)N(CC)C(=O)[C@@H]3[C@]3(C(=O)OC)CCCCN23)cc1,1%,i,-17%,2%,-1%,i
COc1ccccc1-n1cc(-c2ccc(Br)cc2)[nH]c1=S,?,i,?,7%,14%,i
O=C(NCCN1CCC(n2c(=O)[nH]c3ccccc32)CC1)c1cccc(F)c1,nt,i,45µM*,0%,nt,?
CCOC(=O)c1cccc(Nc2nc3ccccc3nc2NS(=O)(=O)c2cc(C)ccc2C)c1,nt,nt,-26%,nt,nt,nt
Cc1ccc(Cl)c(OCc2n[nH]c(=S)n2C)c1,nt,nt,32µM*,nt,nt,nt
CCC(C)NC(=O)c1ccc2c(c1)OCCCO2 (configuration not stated),nt,nt,9%,nt,nt,nt
COc1ccc(N=C2NC(=O)/C(=C/c3ccc(O)c(OC)c3)S2)cc1,23µM*,?,-18%,3%,?,?
CCCCC1S/C(=N/N=C/c2ccc(OC)cc2)N(Cc2ccc(OC)cc2)C1=O (configuration not stated),?,8.2µM*,0%,-1%,2%,i
O=c1[nH]c(-c2ccco2)nc2sc3c(c12)CCCC3,1%,18µM*,-3%,-1%,-6%,i
COc1cc(C2c3c(-c4ccccc4O)n[nH]c3C(=O)N2CCO)ccc1OCCC(C)C (configuration not stated),nt,nt,0%,nt,nt,nt
COc1ccc([C@H]2CC(=O)C=C(c3ccc(Cl)cc3C)C2)cc1,?,?,?,3%,18µM*,?
CCCN(CC(=O)Nc1ccc(-c2ccccc2)cc1)Cc1nnc(-c2ccco2)o1,nt,nt,29%,nt,nt,nt
Cc1ccc2c(n1)sc1c(-c3ccc(Br)cc3)c(C#N)c(N)nc12,2.3µM*,i,?,2%,?,i
COc1ccc(O)c(C(=O)c2cc(C(=O)NCCc3ccccc3)c(=O)n(CCc3ccccc3)c2)c1,1%,2.1µM*,-19%,2%,6%,i
Cc1cc(C)n(CC(O)Cn2c3ccc(Cl)cc3c3cc(Cl)ccc32)c(=O)n1 (configuration not stated),4%,16µM*,-8%,2%[38.3 µM],2%,i
NCCCn1c(C(=O)c2cc(Cl)c(N)c(Cl)c2)c2ccc([N+](=O)[O-])cc2[n+]1[O-],1µM*,i,-27%,-1%,71%,?
Clc1ccc(-c2ccc(/C=N/Nc3cc(N4CCOCC4)nc(N4CCOCC4)n3)o2)cc1,13µM*,?,-1%,6%,?,?
CC(C)NC(=O)N[C@H]1C[C@@H](Cc2cc(CN3CCN(c4ccccc4)CC3)on2)C1(C)C,nt,nt,-4%,nt,nt,nt
Nc1c(Cl)ncnc1N/N=C/c1ccccn1,?,i,?,1%,?,8.2µM*
COC(=O)c1cc(N)cc(C(=O)OC)c1,nt,nt,52%,nt,nt,nt
Cc1ccc(-c2[nH]nc(N)c2N=Nc2cccc(Cl)c2C)cc1,?,?,0%,-2%,21µM*,?
CCc1nc2c(OCCC3CCCCC3)cccn2c1N(C)C(=O)c1ccc(C)cc1,nt,i,45µM*,7%,nt,i
COc1cccc(CNC(=O)CN2C(=O)N(c3cccc(C)c3)S(=O)(=O)c3ccccc32)c1OC,nt,nt,-11%,nt,nt,nt
SMILES,SW480 rereplic,KB-V1 cytotox,12-LOX inh,PINK1 expr mod,MCF10A rereplic,KB-3-1 tox
NC(CO)c1cccc2ccccc12 (configuration not stated),nt,nt,-6%,nt,nt,nt
COc1cc2c(cc1CNC(=O)Cn1nc(C)n(Cc3ccccc3)c1=O)CCC2,nt,nt,11%,nt,nt,nt
C=C(C)c1cccc(C(C)(C)NC(=O)Nc2cc(C)ccc2OC)c1,6%,8.2µM*,0%,-3%,12%,i
CN(C)S(=O)(=O)c1ccc(C(=O)Nc2cccnc2)cc1,-4%,i,0%,-1%,9%,i
CNC(=O)NC(=O)CSc1cc(C)c2ccccc2n1,nt,nt,-21%,nt,nt,nt
CCOC(=O)c1sc2nccc(N(C)C)c2c1N=CNOCc1ccccc1,?,9.2µM*,-17%,4%,21µM*,?
Cn1c(SCc2coc(-c3cccs3)n2)nnc1-c1ccccc1F,nt,nt,-18%,nt,nt,nt
COc1ccc(-c2c(NC(=O)CC(C)C)oc3c(C)cccc3c2=O)cc1,nt,nt,25%,nt,nt,nt
CN(C(=O)CN1CCC(c2cc3ccccc3[nH]2)CC1)C1CC1,nt,nt,9%,nt,nt,nt
COc1ccc(C(=O)N2CCC3(CC2)CC(C(C)C)=NO3)cc1,nt,nt,18%[176 µM],nt,nt,nt
COc1ccc(C(=O)Nc2ccc(S(=O)(=O)N3CCc4ccccc43)cc2)cc1,6%,2.6µM*,3%,2%,?,2.9µM*
COc1cccc(CSc2nc3ccccc3cc2C=O)c1,1.3µM*,?,12%,4%,13µM*,?
Cn1sccc1=O,1.6µM*,i,-3%,2%,6%,i
COc1ccc(OCC(=O)NNc2c3ccccc3nc3ccccc23)cc1,-3%,4.6µM*,3%,10%,?,?
CNCCO,nt,nt,-3%,nt,nt,nt
Cc1cc(C(=O)COC(=O)C2=COCCO2)c(C)n1-c1ccccc1,0%,13µM*,-4%,3%,0%,i
Cc1ccc(/C(O)=C2\C(=O)C(=O)N(C)C2c2ccc(Br)cc2)cc1 (configuration not stated),-3%,?,?,-2%,-12%,i
O=c1oc2ccccc2cc1-c1nc2ccccc2o1,3%,i,25%,0%[38.3 µM],3%,i
C=CCn1c(=O)[nH]c2cc(C(=O)N3CCN(c4cccc(Cl)c4)CC3)ccc2c1=O,11%,12µM*,?,1%,17%,?
COc1ccccc1-n1c(SCC(=O)Nc2ccccc2C)nc(O)cc1=O,0%,i,-16%,0%[38.3 µM],-4%,i
COc1cc2nc(C)sc2cc1SC,-4%,i,0%,0%,1%,i
CN(C)CC(C#N)C(O)c1ccccc1 (configuration not stated),nt,nt,-19%,nt,nt,nt
O=[N+]([O-])c1ccc(O)c(/C=N/Nc2ccc(Cl)nn2)c1,?,i,3%,-1%,0.73µM*,?

# Screening results: PubChem BioAssay, National Center for Advancing Translational Sciences (NCATS)
